Six1-Eya2 blk: Six1/Eya2 interaction inhibition. Q15475+O00167. AlphaScreen GST-Six1/His-Eya2 binding, biochemical; active compounds read low. activity change, % (concentration not given with the values). 360,000 tested, 0.56% active; in the data active = activity change below about -65%; inconclusive = mostly about -30% to -63%
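Compounds are tested against tagged Six1 and Eya2 proteins bridged by glutathione donor and nickel acceptor beads; after a one-hour incubation at 37 °C without light, AlphaScreen emission is recorded.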
VP16 counter: inhibits Gal4-VP16 luciferase reporter, ROR gamma counter-screen. Drosophila S2 Gal4-VP16 UAS-luciferase, luminescence, 20 h. 310,000 tested, 3.5% active. Potency, µM (series often up to 53.6 µM), usual class: inhibitors;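 also: Gal4-VP16 expression switched on by copper sulfate through the metallothionein promoter; nearly all actives have a fitted effect of over 50% in size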
CtBP-E1A inh: CtBP/E1A binding inhibition; AlphaScreen GST-E1A/His-CtBP binding, 1536-well; active compounds read low; activity change, % (no concentration beside the values); 340,000 tested, 0.49% active; in the data active = activity change below about -65%; inconclusive = mostly about -30% to -63%
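GST-E1A and His-tagged CtBP (125 nM each as 5X stock) were preincubated with pin-transferred compound for 2 h at 37 °C in the dark, then glutathione donor and nickel acceptor beads were added for 1 h before AlphaScreen reading.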
p53 reactivator: restores transcriptional activity of mutant p53 | 320,000 tested, 0.063% active | H1299 p53-A138V BP100-luciferase reporter, luminescence, 24 h | Potency, µM (doses to about 92.2 µM), hits mostly activators; also: nearly all actives have a fitted effect of over 45% in size
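H1299 (p53-null), stable ts p53-A138V + BP100-Luc; 1000 cells/well, Opti-MEM/10% FBS; cpd 4 pt, 1:5; 24 h, 37 deg C, 5% CO2; detection reagent 10 min RT; luminescence.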
RORgamma inh: blocks mouse ROR gamma transcriptional activity; P51450; 310,000 tested, 5.4% active; Potency, µM (series often up to 53.6 µM), hits mostly inhibitors; Drosophila S2 Gal4-RORgamma UAS-luciferase reporter, 20 h; also: nearly all actives have a fitted effect of over 60% in size
Target sequence (P51450 whole entry, looked up, the tested form may be a part): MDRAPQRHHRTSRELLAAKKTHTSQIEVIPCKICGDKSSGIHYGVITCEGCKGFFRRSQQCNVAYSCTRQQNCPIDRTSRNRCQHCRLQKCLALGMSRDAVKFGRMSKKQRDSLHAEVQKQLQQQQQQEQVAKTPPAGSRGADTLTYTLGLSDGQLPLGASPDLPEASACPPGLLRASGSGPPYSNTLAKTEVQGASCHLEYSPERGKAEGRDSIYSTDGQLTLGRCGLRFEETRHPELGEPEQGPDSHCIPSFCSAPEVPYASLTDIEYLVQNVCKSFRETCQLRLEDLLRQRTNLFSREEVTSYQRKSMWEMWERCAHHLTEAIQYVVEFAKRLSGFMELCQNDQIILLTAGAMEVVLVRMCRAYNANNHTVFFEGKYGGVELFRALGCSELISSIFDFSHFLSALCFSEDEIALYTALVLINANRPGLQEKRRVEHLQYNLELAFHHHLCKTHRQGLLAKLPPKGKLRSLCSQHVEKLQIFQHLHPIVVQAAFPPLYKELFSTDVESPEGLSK
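Drosophila Schneider cells stably carrying a metallothionein-driven Gal4 DBD–ROR gamma fusion and a UAS-Photinus luciferase reporter were exposed to compound for 1 hr, then induced with copper sulfate (700 uM final) for 20 hr at ambient temperature before luminescence reading.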
Each line names hits and unclear results; the compound was inactive in the other large screens. In the library only some 5.4% were active in any assay of this set; here they are far more common. Unless noted, calls follow the shape of the dose curve; as a rule, active = well fitted curve in the direction sought with a large enough effect; inconclusive = small, poorly fitted or top-dose-only effect, or another doubt; inactive = no such curve, though single readings can be large; an effect the other way counts as inactive or inconclusive.

CC(C)(C)c1ccc(/C=N/NC(=O)C2CCCC2)cc1	p53 reactivator inconclusive
CC(Oc1ccccc1)C(=O)Nc1nc(-c2ccncc2)cs1 (stereo not drawn)	none (no result: VP16 counter, RORgamma inh)
CCc1ccc(-c2nc(CSCC(=O)NC3CC3)c(C)o2)cc1	VP16 counter inconclusive, RORgamma inh 2µM
CN1CCC(N(C)C(=O)c2cc(=O)c3ccccc3o2)CC1	none
Cc1ccc2c(NC(=S)NC(=O)c3ccccc3)cccc2n1	VP16 counter inconclusive, RORgamma inh 16µM
Cc1[nH]c(=S)c(C#N)c(C)c1CCC#N	RORgamma inh 14µM
O=c1[nH]cnc2c1ncn2C1CC(O)C(CO)O1 (stereo not drawn)	none (no result: Six1-Eya2 blk, CtBP-E1A inh, p53 reactivator)
C#CCCCO/N=C1/C[C@@H](O)[C@@H](O)[C@@H]2[C@@H]3C(=O)N(CCC(=O)OCC)C(=O)[C@H]3CC[C@@H]12	none (no result: Six1-Eya2 blk, CtBP-E1A inh, p53 reactivator)
CCOc1ccccc1C(=O)Nc1ccc(-n2nncc2C(C)(C)C)cc1	none
O=C(NC1CCN(S(=O)(=O)c2ccccc2)CC1)c1ccccc1	none (no result: CtBP-E1A inh)
CC(C)c1nnc(NC(=O)c2sc3ccccc3c2Cl)s1	VP16 counter inconclusive, RORgamma inh 8.9µM
Cc1ccc(C(=O)Nc2nc(-c3ccccn3)cs2)s1	Six1-Eya2 blk -90.0, CtBP-E1A inh -90.8, p53 reactivator inconclusive (no result: VP16 counter, RORgamma inh)
COc1ccc(/C=C2\SC(=S)N(CCC(=O)N3CCCCC3)C2=O)cc1	none
O=C(Nc1nncs1)c1cc2c(s1)CCC2	RORgamma inh inconclusive
COc1ccc(Br)cc1S(=O)(=O)Nc1ccc(Cl)cn1	none (no result: p53 reactivator)
O=S(=O)(c1cccc(Br)c1)N1CCN(c2ncnc3scc(-c4ccccc4)c23)CC1	none (no result: VP16 counter, CtBP-E1A inh, p53 reactivator, RORgamma inh)
Cc1ccc(-n2c(C)cc(C(=O)CSc3nnnn3C)c2C)cc1	VP16 counter 13µM, RORgamma inh inconclusive
O=C(c1ccco1)N1CCN(c2ncnc3c2[nH]c2ccc(Cl)cc23)CC1	VP16 counter 14µM (no result: Six1-Eya2 blk, CtBP-E1A inh)
c1ccc(SCc2cn(C[C@H]3CC[C@@H]([C@@H]4CC[C@H](Cn5cc(CSc6ccccc6)nn5)O4)O3)nn2)cc1	none (no result: p53 reactivator)
COCCn1c(-c2ccc(OC)cc2)cnc1SCC(=O)Nc1cccc2ccccc12	Six1-Eya2 blk inconclusive, CtBP-E1A inh inconclusive, RORgamma inh 5µM
COc1cc(/C=N/NC(=S)NCc2ccccc2)ccc1OCC#N	VP16 counter inconclusive, RORgamma inh 10µM
S=c1[nH]nc(-c2ccc3ccccc3n2)n1Cc1ccccc1	VP16 counter 5.6µM, RORgamma inh 2.2µM
COc1ccc(Nc2nc3ccccc3n2C)cc1	none (no result: p53 reactivator)
CC(C)[C@@H](CC(=O)N[C@@H]1CCCC[C@H]1C(=O)N[C@H](CC(=O)N[C@@H](CCC(=O)O)CC(=O)O)Cc1c[nH]c2ccccc12)NC(=O)C[C@H](Cc1c[nH]c2ccccc12)NC(=O)[C@@H]1CCCC[C@H]1N	none (no result: Six1-Eya2 blk, CtBP-E1A inh, p53 reactivator)
O=C(O)c1ccc(N/N=C/c2ccc(-c3ccc(Br)cc3)o2)cc1	p53 reactivator inconclusive, RORgamma inh inconclusive
Cc1ccc(S(=O)(=O)NCCC(=O)NCC(c2ccco2)N2CCCCC2)cc1C (stereo not drawn)	none (no result: VP16 counter, RORgamma inh)
Cc1cc(=O)[nH]c(-n2nc(C)c(Oc3ccccc3O)c2C)n1	VP16 counter 11.2µM, RORgamma inh 4.47µM
Cc1nc(NCCO)c2nc(-c3ccccc3)n(CC3CCN(C)CC3)c2n1	none (no result: Six1-Eya2 blk, CtBP-E1A inh, p53 reactivator)
CC(C)(C)c1ccc(-c2cn(-c3ccc(Br)cc3)c3[n+]2CCCS3)cc1	VP16 counter 7.9µM, RORgamma inh 7.1µM
Cc1cc(NC(=O)c2c(-c3c(F)cccc3Cl)noc2C)no1	none (no result: CtBP-E1A inh)
O=C(NCCCN1CCOCC1)C(=O)N/N=C/c1ccccc1O	Six1-Eya2 blk -75, CtBP-E1A inh inconclusive, RORgamma inh inconclusive
Oc1ccc(O)c2c1C1c3ccccc3C2c2ccccc21	VP16 counter 20µM, RORgamma inh 7.94µM (no result: Six1-Eya2 blk, CtBP-E1A inh)
COCC(C)n1c(C)cc(C(=O)COC(=O)CN=C2NS(=O)(=O)c3ccccc32)c1C (stereo not drawn)	none
O=C(CCl)N1N=C(c2ccco2)CC1c1ccco1 (stereo not drawn)	Six1-Eya2 blk inconclusive, VP16 counter inconclusive, RORgamma inh 10µM
COc1ccc(CCN(C)C(=O)c2cnc(C)cn2)cc1OC	none
CCC(=O)NC(=S)Nc1ccc(-c2nc3ccc(C)cc3s2)cc1	VP16 counter 0.89µM, p53 reactivator inconclusive, RORgamma inh 1.1µM
O=C(N/N=C1\CCc2ccccc21)c1ccc(O)cc1	none
O=C(O)c1cn[nH]c1-c1cccc([N+](=O)[O-])c1	none
FC(F)(F)c1cnc(C(c2ccccn2)c2ncn[nH]2)c(Cl)c1 (stereo not drawn)	Six1-Eya2 blk -89, CtBP-E1A inh inconclusive, RORgamma inh 11µM
O=C(NCc1ccccn1)C(=O)N/N=C/c1ccccc1O	Six1-Eya2 blk -73, CtBP-E1A inh inconclusive, RORgamma inh inconclusive
O=C(CSc1nc(-c2ccccc2)cs1)NCCN1C(=O)CSC1=O	RORgamma inh inconclusive
Cc1cccc2cc(CN(C(=S)NCC(C)C)C3CCCC3)c(=O)[nH]c12	VP16 counter inconclusive
CCN(CC)c1ccc(/C=C/c2nc3ccccc3s2)cc1	VP16 counter 7.1µM, RORgamma inh 1.6µM (no result: Six1-Eya2 blk, CtBP-E1A inh)
NCCCCCc1nnc(SCc2cccc(Cl)c2)o1	VP16 counter 2.8µM, RORgamma inh 5.6µM
CCCOc1ccc(CNC(=S)Nc2ccccc2)cc1Cl	VP16 counter 7.08µM, RORgamma inh 5.01µM
Cn1c(-c2csc(-c3ccccc3)n2)n[nH]c1=S	none
COc1ccc(NC(=O)C2CC(=O)N/C(=N/N=C/c3ccccc3)S2)cc1 (stereo not drawn)	none
Cc1ccc(-c2nc3ccccc3o2)cc1NC(=S)NC(=O)/C=C/c1ccco1	VP16 counter inconclusive, RORgamma inh 2µM
Cc1ccc(S(=O)(=O)NC(C(=O)N2CCOCCOCCOCC2)c2ccccc2)cc1 (stereo not drawn)	none (no result: CtBP-E1A inh)
COc1ccc(OC)c(S(=O)(=O)Nc2cc3c(cc2N2CCCC2)n(C)c(=O)c(=O)n3C)c1	CtBP-E1A inh inconclusive
O=C(NNc1ccccc1)c1ccc(Cl)c(Cl)c1	none (no result: VP16 counter, p53 reactivator, RORgamma inh)
Cc1[nH]c(=S)c(C#N)c(C)c1Cc1ccccc1	VP16 counter 8.9µM, RORgamma inh 3.5µM
CCOc1ccc(Br)cc1/C(C)=N\NC1=NCCN1	VP16 counter 7.9µM
CN(C)S(=O)(=O)Oc1ccsc1C(=O)Nc1ccc(Cl)cc1	VP16 counter 25.1µM
Cc1c(C)n(Cc2ccccc2)c2ncnc(NN)c12	VP16 counter 16µM, RORgamma inh inconclusive
